What all share (experiment): DAPPL (digital affinity profiling via proximity ligation, sequencing); 10 mM Tris-HCl pH 7.5, 50 mM NaCl, 1 mM DTT, 4% glycerol, room temperature, 30 min; GST-TFs on glutathione beads, 16-mer random dsDNA library, 0.1% formaldehyde crosslink after washing; high values mean tight binding
Assay [1] deals with T1, FLI1 (Homo sapiens, UniProt Q01543 1-452).
T1 sequence: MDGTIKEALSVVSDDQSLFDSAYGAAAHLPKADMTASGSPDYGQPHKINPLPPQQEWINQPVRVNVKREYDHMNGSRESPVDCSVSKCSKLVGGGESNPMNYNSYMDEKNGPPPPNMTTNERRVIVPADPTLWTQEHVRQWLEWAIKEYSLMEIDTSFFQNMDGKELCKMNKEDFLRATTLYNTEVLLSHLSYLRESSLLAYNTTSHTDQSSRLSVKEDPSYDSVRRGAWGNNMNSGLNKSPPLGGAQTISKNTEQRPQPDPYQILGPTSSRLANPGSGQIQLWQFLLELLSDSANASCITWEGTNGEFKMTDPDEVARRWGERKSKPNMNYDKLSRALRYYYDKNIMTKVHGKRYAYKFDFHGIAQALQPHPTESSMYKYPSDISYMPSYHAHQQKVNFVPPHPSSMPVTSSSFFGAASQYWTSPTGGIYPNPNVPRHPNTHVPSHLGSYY
The following applies: protein: recombinant; tags: N-terminal GST; dsDNA, one strand shown. The gist of the method:
(§1)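 In yeast, human transcription factors were expressed with a GST fusion, then pulled down on glutathione beads and given DNA barcodes. Pooled with a tag-only sample, they were exposed to 200 nmole of a 16-mer random double-stranded DNA library (Tris/NaCl/DTT/glycerol buffer, room temperature, 30 min), washed, crosslinked with 0.1% formaldehyde, proximity-ligated using BsaI/T4 ligase for 1 h at 37 °C, PCR-amplified and read on an Illumina NextSeq500. Each hexamer's frequency of reads for a factor, divided by the matching frequency for the tag-only sample, gives the binding signal.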

Assay [2] has as its target T2, ELK1 (Homo sapiens, UniProt P19419 1-428).
T2 sequence: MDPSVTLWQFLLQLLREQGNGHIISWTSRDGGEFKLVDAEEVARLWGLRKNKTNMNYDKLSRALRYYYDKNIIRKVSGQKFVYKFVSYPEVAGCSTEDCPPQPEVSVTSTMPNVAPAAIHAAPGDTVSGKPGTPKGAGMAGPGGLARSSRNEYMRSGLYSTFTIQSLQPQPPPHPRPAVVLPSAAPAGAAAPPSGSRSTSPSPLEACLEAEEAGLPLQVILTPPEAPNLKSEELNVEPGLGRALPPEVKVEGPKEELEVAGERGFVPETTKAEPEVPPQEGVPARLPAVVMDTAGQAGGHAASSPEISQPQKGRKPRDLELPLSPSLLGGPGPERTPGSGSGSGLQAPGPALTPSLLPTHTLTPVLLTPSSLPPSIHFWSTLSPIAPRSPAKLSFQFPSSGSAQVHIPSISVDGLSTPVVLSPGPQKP
As to conditions: protein: recombinant; tags: N-terminal GST; dsDNA, one strand shown. The gist of the method:
as §1

Assay [3] concerns the target T3, GABPA (Homo sapiens, UniProt Q06546 1-454).
T3 sequence: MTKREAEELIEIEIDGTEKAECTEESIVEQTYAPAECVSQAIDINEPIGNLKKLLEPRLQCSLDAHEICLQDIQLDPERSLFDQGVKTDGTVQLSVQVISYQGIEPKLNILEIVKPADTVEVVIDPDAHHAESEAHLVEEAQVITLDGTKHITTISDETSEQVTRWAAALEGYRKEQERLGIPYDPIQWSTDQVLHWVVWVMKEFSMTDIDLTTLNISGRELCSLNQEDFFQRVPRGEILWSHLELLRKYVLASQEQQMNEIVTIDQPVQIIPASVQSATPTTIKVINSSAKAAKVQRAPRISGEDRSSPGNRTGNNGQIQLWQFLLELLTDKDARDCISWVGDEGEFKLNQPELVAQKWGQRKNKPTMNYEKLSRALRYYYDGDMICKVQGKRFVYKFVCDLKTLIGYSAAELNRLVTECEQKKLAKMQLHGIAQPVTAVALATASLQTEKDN
As to conditions: protein: recombinant; tags: N-terminal GST; dsDNA, one strand shown. The gist of the method: as §1

Assay [4] concerns the target T4, ERG (Homo sapiens, UniProt P11308 1-479).
T4 sequence: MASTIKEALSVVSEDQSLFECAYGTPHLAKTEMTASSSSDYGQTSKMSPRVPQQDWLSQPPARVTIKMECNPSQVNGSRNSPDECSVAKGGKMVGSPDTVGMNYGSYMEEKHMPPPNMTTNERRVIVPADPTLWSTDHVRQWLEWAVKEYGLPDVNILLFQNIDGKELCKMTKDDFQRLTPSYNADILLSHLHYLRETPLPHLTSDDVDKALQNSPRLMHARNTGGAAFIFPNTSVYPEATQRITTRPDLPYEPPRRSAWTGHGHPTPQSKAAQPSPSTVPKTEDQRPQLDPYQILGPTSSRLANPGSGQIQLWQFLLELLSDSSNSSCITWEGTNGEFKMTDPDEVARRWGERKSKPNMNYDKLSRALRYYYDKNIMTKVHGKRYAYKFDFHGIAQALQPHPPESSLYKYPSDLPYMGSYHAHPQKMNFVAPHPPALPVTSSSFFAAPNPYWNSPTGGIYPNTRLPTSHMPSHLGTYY
The following applies: protein: recombinant; tags: N-terminal GST; dsDNA, one strand shown. An outline of the steps: as §1

Assay [5] addresses ELF1 (Homo sapiens, UniProt P32519 1-619). As to conditions: protein: recombinant; tags: N-terminal GST; dsDNA, one strand shown. An outline of the steps:
as §1

Assay [6] deals with T5, EHF (Homo sapiens, UniProt Q9NZC4 1-300).
T5 sequence: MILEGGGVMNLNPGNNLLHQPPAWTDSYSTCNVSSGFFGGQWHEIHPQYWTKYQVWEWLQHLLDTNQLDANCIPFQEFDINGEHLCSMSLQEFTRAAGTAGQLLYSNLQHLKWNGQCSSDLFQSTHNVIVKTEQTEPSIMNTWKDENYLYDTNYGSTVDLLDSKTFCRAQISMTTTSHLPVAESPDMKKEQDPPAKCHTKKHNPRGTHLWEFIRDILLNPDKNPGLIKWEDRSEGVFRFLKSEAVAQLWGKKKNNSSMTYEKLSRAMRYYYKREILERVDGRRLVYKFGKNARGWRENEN
The following applies: protein: recombinant; tags: N-terminal GST; dsDNA, one strand shown. An outline of the steps:
as §1

For assay [7], the target named is SPI1 (Homo sapiens, UniProt P17947 1-270). The following applies: protein: recombinant; tags: N-terminal GST; dsDNA, one strand shown. An outline of the steps: as §1
Assay [8] deals with SPIB (Homo sapiens, UniProt Q01892 1-262). The following applies: protein: recombinant; tags: N-terminal GST; dsDNA, one strand shown. The gist of the method: as §1
Assay [9] has as its target T6, ELK3 (Homo sapiens, UniProt P41970 1-407).
T6 sequence: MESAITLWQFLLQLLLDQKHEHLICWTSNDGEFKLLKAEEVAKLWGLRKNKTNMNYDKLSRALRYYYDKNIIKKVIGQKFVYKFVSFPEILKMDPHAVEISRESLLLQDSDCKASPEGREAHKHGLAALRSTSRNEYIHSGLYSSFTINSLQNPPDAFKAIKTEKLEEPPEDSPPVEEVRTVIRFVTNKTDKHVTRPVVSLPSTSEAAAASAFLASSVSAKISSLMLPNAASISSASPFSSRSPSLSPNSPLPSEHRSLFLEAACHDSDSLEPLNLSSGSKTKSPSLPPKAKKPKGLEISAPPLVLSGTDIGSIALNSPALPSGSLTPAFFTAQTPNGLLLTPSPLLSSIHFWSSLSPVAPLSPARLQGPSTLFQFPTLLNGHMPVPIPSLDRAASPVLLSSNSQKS
As to conditions: protein: recombinant; tags: N-terminal GST; dsDNA, one strand shown. The gist of the method:
as §1

Assay [10] deals with T7, FEV (Homo sapiens, UniProt Q99581 1-238).
T7 sequence: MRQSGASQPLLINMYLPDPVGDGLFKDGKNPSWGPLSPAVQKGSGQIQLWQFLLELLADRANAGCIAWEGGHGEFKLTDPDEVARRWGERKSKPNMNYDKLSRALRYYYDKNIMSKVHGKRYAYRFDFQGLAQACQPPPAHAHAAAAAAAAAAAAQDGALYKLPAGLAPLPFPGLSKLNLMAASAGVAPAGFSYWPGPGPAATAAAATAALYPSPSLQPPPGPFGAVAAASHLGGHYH
The following applies: protein: recombinant; tags: N-terminal GST; dsDNA, one strand shown. The gist of the method: as §1

The target in assay [11] is ETV5 (Homo sapiens, UniProt P41161 1-510). As to conditions: protein: recombinant; tags: N-terminal GST; dsDNA, one strand shown. An outline of the steps: as §1
For assay [12], the target named is HSF1 (Homo sapiens, UniProt Q00613 1-529). The following applies: protein: recombinant; tags: N-terminal GST; chain copies: 3; dsDNA, one strand shown. The gist of the method: as §1
The target of assay [13] is T8, SPIC (Homo sapiens, UniProt Q8N5J4 1-248).
T8 sequence: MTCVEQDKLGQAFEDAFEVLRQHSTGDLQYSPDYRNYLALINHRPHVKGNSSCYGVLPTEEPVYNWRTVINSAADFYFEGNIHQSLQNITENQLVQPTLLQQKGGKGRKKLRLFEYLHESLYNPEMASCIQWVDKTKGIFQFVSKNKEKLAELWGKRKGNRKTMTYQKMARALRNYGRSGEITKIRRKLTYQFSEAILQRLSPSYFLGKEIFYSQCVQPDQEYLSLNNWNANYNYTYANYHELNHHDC
As to conditions: protein: recombinant; tags: N-terminal GST; dsDNA, one strand shown. The gist of the method: as §1

Assay [14] addresses ELF4 (Homo sapiens, UniProt Q99607 1-663). As to conditions: protein: recombinant; tags: N-terminal GST; dsDNA, one strand shown. The gist of the method:
as §1

Assay [15] has as its target T9, ELK4 (Homo sapiens, UniProt P28324-2 1-405).
T9 sequence: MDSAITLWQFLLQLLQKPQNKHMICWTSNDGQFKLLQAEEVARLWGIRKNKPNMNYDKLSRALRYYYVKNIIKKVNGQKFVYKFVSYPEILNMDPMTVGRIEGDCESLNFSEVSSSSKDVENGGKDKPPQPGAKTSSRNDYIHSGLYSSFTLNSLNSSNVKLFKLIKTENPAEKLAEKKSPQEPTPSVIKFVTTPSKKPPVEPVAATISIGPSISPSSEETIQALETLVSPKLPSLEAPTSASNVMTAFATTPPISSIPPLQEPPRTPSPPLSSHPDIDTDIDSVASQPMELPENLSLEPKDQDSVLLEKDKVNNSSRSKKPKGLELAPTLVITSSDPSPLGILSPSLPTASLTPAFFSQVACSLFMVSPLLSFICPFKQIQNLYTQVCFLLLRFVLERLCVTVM
As to conditions: protein: recombinant; tags: N-terminal GST; dsDNA, one strand shown. The gist of the method: as §1

Assay [16] addresses T10, ETV2 (Homo sapiens, UniProt O00321 1-342).
T10 sequence: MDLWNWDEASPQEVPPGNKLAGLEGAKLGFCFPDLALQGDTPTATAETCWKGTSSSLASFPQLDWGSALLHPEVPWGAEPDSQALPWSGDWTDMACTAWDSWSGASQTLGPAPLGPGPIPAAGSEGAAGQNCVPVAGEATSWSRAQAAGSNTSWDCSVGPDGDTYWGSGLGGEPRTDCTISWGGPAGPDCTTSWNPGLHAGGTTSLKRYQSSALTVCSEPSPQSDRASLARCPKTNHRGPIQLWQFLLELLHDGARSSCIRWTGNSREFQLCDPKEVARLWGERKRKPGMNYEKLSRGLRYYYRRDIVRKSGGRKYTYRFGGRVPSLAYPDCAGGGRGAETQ
The following applies: protein: recombinant; tags: N-terminal GST; dsDNA, one strand shown. The gist of the method:
as §1

The target of assay [17] is T11, ELF3 (Homo sapiens, UniProt P78545 1-371).
T11 sequence: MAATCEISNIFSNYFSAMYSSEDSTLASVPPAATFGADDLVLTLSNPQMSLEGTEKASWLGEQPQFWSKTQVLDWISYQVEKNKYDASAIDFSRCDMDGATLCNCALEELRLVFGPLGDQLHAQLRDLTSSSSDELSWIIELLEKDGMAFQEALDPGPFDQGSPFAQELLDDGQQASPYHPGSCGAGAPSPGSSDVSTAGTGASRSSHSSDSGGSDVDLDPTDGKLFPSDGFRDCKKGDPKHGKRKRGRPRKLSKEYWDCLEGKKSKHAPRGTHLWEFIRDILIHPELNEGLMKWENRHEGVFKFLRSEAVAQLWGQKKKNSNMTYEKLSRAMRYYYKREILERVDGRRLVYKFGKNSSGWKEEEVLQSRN
As to conditions: protein: recombinant; tags: N-terminal GST; dsDNA, one strand shown. The gist of the method: as §1

For assay [18], the target named is CRX (Homo sapiens, UniProt O43186 1-299). The following applies: protein: recombinant; tags: N-terminal GST; dsDNA, one strand shown. The gist of the method:
as §1

The target in assay [19] is ETV1 (Homo sapiens, UniProt P50549 1-477). As to conditions: protein: recombinant; tags: N-terminal GST; dsDNA, one strand shown. The gist of the method:
as §1

Results on one sequence are retold here after publication PMC7862700, “An all-to-all approach to the identification of sequence-specific readers for epigenetic DNA modifications on cytosine”.

Sequence of ELF1 (P32519 whole entry): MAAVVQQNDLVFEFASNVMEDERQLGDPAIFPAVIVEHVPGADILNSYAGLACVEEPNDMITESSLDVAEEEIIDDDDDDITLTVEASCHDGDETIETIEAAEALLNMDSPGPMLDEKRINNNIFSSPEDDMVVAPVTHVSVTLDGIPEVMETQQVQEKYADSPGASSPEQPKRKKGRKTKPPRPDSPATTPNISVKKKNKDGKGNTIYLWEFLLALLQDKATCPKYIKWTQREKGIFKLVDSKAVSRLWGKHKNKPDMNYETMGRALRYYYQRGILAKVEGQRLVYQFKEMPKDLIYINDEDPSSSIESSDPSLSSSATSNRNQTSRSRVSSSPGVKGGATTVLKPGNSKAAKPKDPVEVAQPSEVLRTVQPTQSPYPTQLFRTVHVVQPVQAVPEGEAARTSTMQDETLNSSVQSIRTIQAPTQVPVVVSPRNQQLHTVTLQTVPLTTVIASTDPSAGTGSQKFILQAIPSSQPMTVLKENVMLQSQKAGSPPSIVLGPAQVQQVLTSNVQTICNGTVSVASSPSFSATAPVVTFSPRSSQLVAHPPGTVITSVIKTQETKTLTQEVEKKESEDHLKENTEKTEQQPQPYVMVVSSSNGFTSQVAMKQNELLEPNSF
Sequence of CRX (O43186 whole entry): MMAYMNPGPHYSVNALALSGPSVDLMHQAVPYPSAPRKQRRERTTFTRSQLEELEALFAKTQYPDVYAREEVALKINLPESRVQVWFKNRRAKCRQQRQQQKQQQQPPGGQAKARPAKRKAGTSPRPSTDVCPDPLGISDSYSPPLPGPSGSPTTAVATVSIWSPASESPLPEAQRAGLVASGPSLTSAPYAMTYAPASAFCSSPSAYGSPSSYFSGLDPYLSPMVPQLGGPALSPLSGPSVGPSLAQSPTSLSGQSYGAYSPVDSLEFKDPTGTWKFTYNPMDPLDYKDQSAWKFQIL
Sequence of ELF4 (Q99607 whole entry): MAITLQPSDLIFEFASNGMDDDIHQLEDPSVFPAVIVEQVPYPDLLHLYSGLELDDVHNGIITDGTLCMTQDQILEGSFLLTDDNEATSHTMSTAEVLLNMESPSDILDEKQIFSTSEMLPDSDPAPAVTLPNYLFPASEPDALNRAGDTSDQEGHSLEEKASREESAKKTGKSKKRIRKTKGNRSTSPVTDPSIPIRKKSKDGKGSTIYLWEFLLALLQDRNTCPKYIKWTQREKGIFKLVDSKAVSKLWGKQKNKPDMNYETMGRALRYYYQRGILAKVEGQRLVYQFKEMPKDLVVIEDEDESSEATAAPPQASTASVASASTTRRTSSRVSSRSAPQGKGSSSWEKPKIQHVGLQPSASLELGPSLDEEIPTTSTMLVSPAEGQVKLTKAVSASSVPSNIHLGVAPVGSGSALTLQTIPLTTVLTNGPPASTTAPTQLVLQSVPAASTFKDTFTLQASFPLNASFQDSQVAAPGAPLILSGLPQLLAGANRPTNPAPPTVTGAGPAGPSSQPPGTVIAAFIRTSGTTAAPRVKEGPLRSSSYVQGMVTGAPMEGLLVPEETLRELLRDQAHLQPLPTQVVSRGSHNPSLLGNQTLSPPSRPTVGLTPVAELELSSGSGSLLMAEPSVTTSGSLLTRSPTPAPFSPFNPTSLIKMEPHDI
Sequence of ETV5 (P41161 whole entry): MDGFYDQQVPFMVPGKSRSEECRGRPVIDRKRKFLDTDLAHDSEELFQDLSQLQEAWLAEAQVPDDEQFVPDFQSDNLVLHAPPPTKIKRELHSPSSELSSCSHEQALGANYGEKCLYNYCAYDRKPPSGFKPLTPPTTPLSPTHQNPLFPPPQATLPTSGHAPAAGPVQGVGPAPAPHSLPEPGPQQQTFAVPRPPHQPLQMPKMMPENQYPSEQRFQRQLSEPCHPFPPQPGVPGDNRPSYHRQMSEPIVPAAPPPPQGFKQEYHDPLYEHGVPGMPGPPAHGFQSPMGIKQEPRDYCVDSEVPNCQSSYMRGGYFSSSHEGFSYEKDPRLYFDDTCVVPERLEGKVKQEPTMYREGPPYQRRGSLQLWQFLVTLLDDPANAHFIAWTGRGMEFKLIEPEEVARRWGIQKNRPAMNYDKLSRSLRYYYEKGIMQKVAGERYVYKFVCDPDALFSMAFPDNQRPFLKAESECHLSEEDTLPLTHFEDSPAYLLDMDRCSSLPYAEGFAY
Sequence of HSF1 (Q00613 whole entry): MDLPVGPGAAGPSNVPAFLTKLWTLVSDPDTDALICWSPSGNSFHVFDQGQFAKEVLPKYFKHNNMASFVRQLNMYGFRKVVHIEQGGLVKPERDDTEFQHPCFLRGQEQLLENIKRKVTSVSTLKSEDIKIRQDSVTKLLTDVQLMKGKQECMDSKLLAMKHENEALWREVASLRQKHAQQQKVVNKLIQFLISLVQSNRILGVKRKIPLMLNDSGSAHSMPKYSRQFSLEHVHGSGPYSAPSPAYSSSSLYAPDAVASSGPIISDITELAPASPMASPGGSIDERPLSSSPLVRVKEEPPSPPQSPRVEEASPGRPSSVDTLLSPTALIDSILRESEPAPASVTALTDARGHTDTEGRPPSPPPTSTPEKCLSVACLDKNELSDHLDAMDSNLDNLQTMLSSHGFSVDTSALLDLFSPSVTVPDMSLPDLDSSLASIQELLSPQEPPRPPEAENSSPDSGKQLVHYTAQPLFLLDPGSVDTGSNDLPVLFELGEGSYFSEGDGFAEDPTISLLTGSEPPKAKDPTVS
Sequence of SPIB (Q01892 whole entry): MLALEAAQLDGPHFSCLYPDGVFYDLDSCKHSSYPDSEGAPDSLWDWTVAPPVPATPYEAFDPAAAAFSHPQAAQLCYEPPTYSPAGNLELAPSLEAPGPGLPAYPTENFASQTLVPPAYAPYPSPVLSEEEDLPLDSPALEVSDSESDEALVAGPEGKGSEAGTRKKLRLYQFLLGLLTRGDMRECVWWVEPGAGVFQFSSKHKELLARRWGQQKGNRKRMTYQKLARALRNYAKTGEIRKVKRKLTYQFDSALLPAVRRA
Sequence of ETV1 (P50549 whole entry): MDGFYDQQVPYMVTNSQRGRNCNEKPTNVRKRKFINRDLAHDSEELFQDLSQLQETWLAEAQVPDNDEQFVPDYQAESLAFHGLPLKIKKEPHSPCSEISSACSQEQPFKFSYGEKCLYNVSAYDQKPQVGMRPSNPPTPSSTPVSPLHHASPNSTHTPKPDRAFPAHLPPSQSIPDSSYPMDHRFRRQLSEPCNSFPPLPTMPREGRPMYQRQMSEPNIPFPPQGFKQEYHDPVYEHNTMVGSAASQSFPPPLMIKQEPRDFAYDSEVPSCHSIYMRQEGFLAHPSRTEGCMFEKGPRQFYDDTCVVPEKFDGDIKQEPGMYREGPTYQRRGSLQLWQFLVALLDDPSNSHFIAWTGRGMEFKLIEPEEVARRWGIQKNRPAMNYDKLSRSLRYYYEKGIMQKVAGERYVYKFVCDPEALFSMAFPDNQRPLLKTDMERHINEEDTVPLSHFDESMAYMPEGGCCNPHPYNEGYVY

As to TGTATT, the binding signal in assay [1] is 1.38 fold enrichment (6-mer frequency, TF over GST control); in assay [2], 1.31 fold enrichment (6-mer frequency, TF over GST control); in assay [3], 1.33 fold enrichment (6-mer frequency, TF over GST control); in [4], 1.32 fold enrichment (6-mer frequency, TF over GST control); in assay [5] it was 1.37 fold enrichment (6-mer frequency, TF over GST control); in assay [6] it was 1.34 fold enrichment (6-mer frequency, TF over GST control). Moreover, the binding signal in [7] was 1.28 fold enrichment (6-mer frequency, TF over GST control); in assay [8], 1.28 fold enrichment (6-mer frequency, TF over GST control); in [9], 1.43 fold enrichment (6-mer frequency, TF over GST control); in assay [10] it was 1.34 fold enrichment (6-mer frequency, TF over GST control); in assay [11], 1.33 fold enrichment (6-mer frequency, TF over GST control); in [12], 1.3 fold enrichment (6-mer frequency, TF over GST control). For the same sequence, the binding signal was 1.4 fold enrichment (6-mer frequency, TF over GST control) in [13]; 1.36 fold enrichment (6-mer frequency, TF over GST control) in assay [14]; 1.33 fold enrichment (6-mer frequency, TF over GST control) in [15]; 1.32 fold enrichment (6-mer frequency, TF over GST control) in [16]; 1.24 fold enrichment (6-mer frequency, TF over GST control) in [17]; 1.56 fold enrichment (6-mer frequency, TF over GST control) in [18]. Further, the binding signal in assay [19] is 1.4 fold enrichment (6-mer frequency, TF over GST control).
